The text below walks through data of the supplement of paper PMC6555819.

This assay deals with VDR:RXRa (NR concentration 270 nM, RXRa partner concentration 90 nM). The assay can be described thus: PBM binding z-score (relative to random genomic background probes); higher = stronger binding; sequences stand for … in GC…GCGATTGACAGCGTAGAATGAAGG
As to the method: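 Protein-binding microarray (Agilent 4x180K custom design, double-stranded 60-nt probes: 5' GC cap, 34-nt variable region, 24-nt constant primer region; full probe sequence given). Purified or IVT nuclear receptor:RXRα heterodimers (3:1 NR:RXRα, mostly 270:90 nM) or homodimers were incubated for 1 h in PBS with 2% milk and no ligand, then detected with Alexa488 antibodies. Fluorescence from o1-orientation probes (~5 replicates averaged) was converted to z-scores against 500 random hg19 background probes. Variable regions are seed direct-repeat (DR0–DR5) sites, all their single-nucleotide variants and half-site ablations.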
Sequence CGAACTAGGCCAGAACAGGACAGTGAAGGATGAT yielded a PBM binding z-score of -0.283. As to GGAACGAGGGCAAGTTCATAGCAGAGTTTGATGG, the PBM binding z-score worked out at 3.9. For AATGCAGGGTCATCGTAGGCCAGAGTACGCACAG the value was 5.1; for ATACCAAGGTGATCGTGAGGTCGTTGTTACTAAC, 3.18. For ACTTACGGGTCAACGAGGTTAGAGCACGCGTATA the value was 7.15; for TAGTCTAGGTCAGATCGGGCCAGTATACGCTATA, 0.995; for TCATATAGGTAAATGCTAGGTGACAGTCCGATCT, 0.746. As for ATCTCTCGGTAAAGTTCAGTGAAAGATCGATAGA, the PBM binding z-score was found to be 1.1. Under GTACCAAGGTGAATAGGTCGTTGAAGAGTAGGCG stands 1.01.

In turn, TCATATAGGTAATTGCTAGGTGAAAGTCCGATCT showed a PBM binding z-score of 0.884. For CCTTACGGCTCAAGGTTATAGCACGGGTGGTACG the value was 0.122; for CCTAGCAGGCGAATCTGGGTCACTCAAGGCTTGA, -0.0504; for ATTCAAAGTTCAGGACGAGGTAACGTAAAGCACG, 3.14. Under ATACCAAGGTGATCGTGAGCTCGTTGATACTAAC stands -0.0163; under GCAGACAGGCGAAACGCAGGTAACTCAGGGTGGC, -0.853.

Sequence CCGACTGGGGCATAAGGTTACCATTAGCCAGCCC yielded a PBM binding z-score of -0.0219. For CCTATTAGTTGACCGTAAGGGCAACCGAAGCTCG the value was 0.821; for ATCGAAAGGTCGAGGTGAATATAGAGAAAGGGAA, 2.45.

TCATATAGGTATATGCTAGGTGAAAGTCCGATCT gave a PBM binding z-score of 0.832. Under CTGACTGGGGCAAGGTTACCATAACGCACAGCCA stands 0.261; under TCTGCTAGGTCAACGCTGGTCAGCTAATCTGCTA, 1.36; under CCTATTAGTTGACCAGAAGGGCAACCGAAGCTCG, 0.596. Under ATTTCTAGGTAAAAGTTCAGTGAATCCCGAGGAT stands 1.77; under ACTAGTTGGTCAGTTGAGGTCACACACAATTCGG, 4.65. For ATTAGCAGGCCAAGGGTCACTCAAGATTAGTCCG the value was 2.92; for AGAATGAGGTTATTAAGATCGGGGAATTGCGGTC, 1.98. As to CCTCGGGGGACAACAGGAGGTCAGAGCTGCCAGA, the PBM binding z-score stood at 2.71. Under TCTGGTTGGTCAAAGGTCACACACTCGAAATGCG stands 5.33; under GCTCGGAGGACAAGGTGAGAGCTTTGTCCGTAGA, -0.606. For GGAACGAGGGCAACGTTGATAGCATCTGTCGACG the value was 0.229; for AGAATGAGGTTATACGAAGATCAGGGAAGAAAGT, 1.13; for TCTAATAGTTGATTAGGGCAACCGAAACAGCGGA, 0.582. Under GGAACGAGGGCATGCGAGTTGATAGCATGGCGAT stands 2.9. The sequence TCGAGTAGGTTACCAATGGGGCGTTCAGCTTTCT showed a PBM binding z-score of -0.111.

The sequence CGAACTAGGTCAGAACAGGACAGTGAGGGATGAT registered a PBM binding z-score of 0.739. CCTTACGGGTCAAGGTTATAGCTCGGGTGGTACG yielded a PBM binding z-score of 3.3.

On to CCTGCTAGGTCATGGTCAGCAAATCTACAGTATG, for which the PBM binding z-score came out at 1.48.

Consider CGTCCAAGGTTAATGCTAGGTCAGTGAAAGCATT, for which the PBM binding z-score stood at 1.86. On to TAGCCTAGGTTATTCAGGGGCCAGTATAGAAAGC, for which the PBM binding z-score is 0.101. For AGTCAAAGTTCATCTAGGTAACGTACGATATGCT the value was 5.15.
